# Experimental data as given in the supplement of paper PMC6555819.
# Experiments:
# Test in all cases: PBM binding z-score (relative to random genomic background probes); higher = stronger binding; sequences stand for … in GC…GCGATTGACAGCGTAGAATGAAGG
# [1] = tested on: FXR:RXRa (NR concentration 270 nM, RXRa partner concentration 90 nM)
# How it was run: (§1)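 Probes were double-stranded and carried 34-nt variable regions with direct-repeat seeds, single-nucleotide variants, half-site ablations and random human genomic background sequences, printed on custom Agilent 4×180K protein-binding microarrays. Arrays were incubated 1 h with ligand-free nuclear receptor dimers in PBS pH 7.4, 2% milk, 0.02% Triton X-100, 1 mM DTT, 0.2 mg/mL BSA and 0.4 mg/ml salmon testes DNA. Antibodies against each partner (one per run) detected binding, and scanned fluorescence was regression-normalized. Binding z-scores use the random background probes as reference.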
# [2] = tested on: LXRa:RXRa (NR concentration 270 nM, RXRa partner concentration 90 nM)
# How it was run: as §1
# [3] = tested on: LXRa homodimer (NR concentration 270 nM)
# How it was run: as §1
# [4] = tested on: LXRb:RXRa (NR concentration 270 nM, RXRa partner concentration 90 nM)
# How it was run: as §1
# [5] = tested on: LXRb homodimer (NR concentration 270 nM)
# How it was run: as §1
# [6] = tested on: PPARa:RXRa (NR concentration 270 nM, RXRa partner concentration 90 nM)
# How it was run: as §1
# [7] = tested on: PPARg:RXRa (NR concentration 180 nM, RXRa partner concentration 90 nM)
# How it was run: as §1
# [8] = tested on: PPARg:RXRa 270nM:90nM, anti-RXR (NR concentration 270 nM, RXRa partner concentration 90 nM)
# How it was run: as §1
# [9] = tested on: PPARg:RXRa 30nM:10nM, anti-RXR (NR concentration 30 nM, RXRa partner concentration 10 nM)
# How it was run: as §1
# [10] = tested on: PPARg:RXRa 90nM:30nM, anti-RXR (NR concentration 90 nM, RXRa partner concentration 30 nM)
# How it was run: as §1
# [11] = tested on: PPARg:RXRa DBDmut IVT, anti-RXR (DBD mutation: RXRa K156A/R161A, NR concentration 270 nM, RXRa partner concentration 90 nM)
# How it was run: as §1
# [12] = tested on: PPARg:RXRa IVT, anti-PPARg (NR concentration 270 nM, RXRa partner concentration 90 nM)
# How it was run: as §1
# [13] = tested on: PPARg DBDmut:RXRa IVT, anti-PPARg (DBD mutation: PPARg1 K132A/R137A, NR concentration 270 nM, RXRa partner concentration 90 nM)
# How it was run: as §1
# [14] = tested on: PPARg DBDmut IVT, anti-PPARg (DBD mutation: PPARg1 K132A/R137A, NR concentration 270 nM)
# How it was run: as §1
# [15] = tested on: PPARg homodimer (NR concentration 180 nM)
# How it was run: as §1
# [16] = tested on: PXR:RXRa (NR concentration 270 nM, RXRa partner concentration 90 nM)
# How it was run: as §1
# [17] = tested on: PXR homodimer (NR concentration 270 nM)
# How it was run: as §1
# [18] = tested on: RARa:RXR (NR concentration 270 nM, RXRa partner concentration 90 nM)
# How it was run: as §1
# [19] = tested on: RARa homodimer (NR concentration 270 nM)
# How it was run: as §1
# [20] = tested on: RARb:RXRa (NR concentration 270 nM, RXRa partner concentration 90 nM)
# How it was run: as §1
Sequence,PBM binding z-score [1],PBM binding z-score [2],PBM binding z-score [3],PBM binding z-score [4],PBM binding z-score [5],PBM binding z-score [6],PBM binding z-score [7],PBM binding z-score [8],PBM binding z-score [9],PBM binding z-score [10],PBM binding z-score [11],PBM binding z-score [12],PBM binding z-score [13],PBM binding z-score [14],PBM binding z-score [15],PBM binding z-score [16],PBM binding z-score [17],PBM binding z-score [18],PBM binding z-score [19],PBM binding z-score [20]
AGAATGAGGTTATGAAGATCAGGGAATTGCGGTC,1.75,1.53,0.162,1.04,-0.127,2.86,1.68,2.1,1.05,1.61,3.44,2.45,0.386,-0.347,0.625,1.18,0.111,1.87,0.262,1.7
TCTGTTAGTTGAAGGGCAACCGACGAGTCCGTTT,0.758,0.866,0.374,0.639,0.983,0.837,-0.0567,1.91,3.09,2.14,1.61,1.1,0.429,0.734,1.19,0.704,1.02,0.521,0.738,1.65
GCAGACAGGTGAAACGAAGGTAACTCAGGGTGGC,0.0182,0.296,-0.444,0.0431,-1.08,0.924,0.836,0.16,-0.263,-0.133,0.963,0.555,0.0896,-0.484,-0.228,0.0362,-0.595,0.681,-0.536,0.818
AATACAGGGTCATCGTAGGCCAGAGTCCGCACAG,7.16,6.35,2.6,4.52,1.21,5.96,6.83,5.83,2.39,4.51,2.98,4.32,0.922,0.82,2.39,4.96,0.483,4.93,0.764,4.45
ATCTAAAGGTCGTGAGGTGAGTATACAGAAAGGC,5.84,5.04,1.01,3.73,1.12,5.2,4.73,4.73,2.02,3.72,1.12,2.89,1.3,1.74,2.21,3.4,0.645,4.46,1.13,4.15
TCTCGGAGGACACTAAGGTCAGAGCTTTCCAGAG,1.87,1.63,0.625,1.5,-0.615,2.32,0.459,1.84,2.1,1.81,1.61,1.22,-0.543,-1.32,1.72,3.24,6.61,2.71,-0.0898,3.32
TGTCAAAGTTCAACGGTAACGTAAGTATCCACAC,6.73,5.85,4.19,3.92,1.33,5.05,8.27,7.38,5.3,6.83,0.0114,4.34,1.07,1.67,3.02,4.77,3.78,4.08,1.62,5.03
AATAGTTGGTCAGCTGAGGTCACACACAATTCGG,3.52,3.25,3.1,3.57,1.05,3.81,2.21,2.14,0.525,1.25,1.3,2.86,1.06,0.792,3.85,5.58,2.36,4.78,2.44,3.7
AGAACGAGGGCAATGAGTTGATAGGACGGGTGGC,0.234,0.0995,-0.497,-0.197,-0.468,1.05,1.48,0.681,0.137,0.397,3.48,2.09,0.826,0.0416,-0.0695,1.12,5.45,0.114,-0.321,2
ATCGAAAGGTCGAGGTGAGTACAGAGAAAGGGAA,4.22,3.51,0.276,2.53,0.653,4.64,3.5,3.96,1.38,2.61,0.64,2.65,1.01,0.9,1.64,3.27,0.251,3.11,1.29,4.14
CCTAGTTGGTCATGAGGTCACACACCGGATATGA,4.57,4.17,2.56,4,0.753,4.65,4.15,4.5,2.25,3.46,2.85,4.41,1.13,0.4,4.56,5.34,2.23,5.4,2.94,4.14
TCTAGTTGGTCACGGAGGTCACACAAGACGGGTA,3.16,3.39,2.41,3.46,0.597,3.99,3.49,4.05,3.51,3.75,2.31,4.34,0.505,0.71,2.71,4.55,1.16,4.17,1.37,3.87
ACAATGAGGTTAAGATCAGGGAAACAGAATACAT,2.2,2.23,0.0608,1.85,0.674,3.04,2.06,1.68,0.802,1.24,1.93,1.78,1.53,1.8,1,1.35,0.672,1.97,1.24,1.95
TGAATGAGGTTATAAGATGAGGGAACGTTGCAAA,1.51,1.28,-0.0389,1.09,0.338,2.36,1.1,1.61,1.03,1.43,1.09,1.5,0.967,0.169,0.684,0.72,-0.291,1.49,0.262,1.19
ACTCGGAGGCCAAAGGTCAGAGCTACGCCAGTGA,4.88,4.5,1.02,3.69,0.134,5.63,8.85,7.98,6.53,8.9,1,4.07,0.0532,-0.392,6.38,4.9,-0.00137,6.59,1.38,4.53
ATCGAAAGGTCGAAGGCGAGTATACCCACCCGAA,4.01,3.3,0.25,2.4,0.608,3.71,2.33,2.5,0.887,1.49,-0.0271,1.19,0.286,0.268,1.03,2.14,-0.132,2.87,0.519,3.57
ATCTCTAGGTAAGACTCGGTTCAGTGAAGAACGC,0.472,0.583,0.614,0.263,1.07,-0.0579,-0.0197,0.126,0.0672,0.278,2.07,1.14,0.784,0.701,0.702,0.669,1.18,0.0867,1.5,0.192
CCTTACGGGTCACTCCGGGTTATAGCATCGGAGT,5.38,6.79,0.448,4.31,0.169,4.62,3.58,4.18,1.34,3.26,1.96,3.06,0.27,-0.00571,1.92,4.6,-0.199,3.88,0.188,3.37
ATCTCTAGGTAAATATAGTTCAGTGAATGCAAAT,0.614,5.89,1.51,2.5,1.12,0.691,1.16,0.903,1.13,1.05,1.8,1.91,1.61,1.65,1.19,1.38,0.957,0.923,1.21,0.851
GCTTGTAGATCAAGGTTAAGAAGGACTAAGCTAA,0.204,0.416,-0.49,0.546,-1.11,1.38,0.945,2.08,0.323,1.79,1.59,0.939,-0.676,0.139,-0.16,0.306,-0.0751,0.701,-0.375,0.923
TAGCTTAGGTCATGGGCCAGTATACCACGCGAAC,4.7,3.6,0.14,2.77,0.0949,4.23,2.88,3.21,0.853,2.08,1.43,2.29,0.945,-0.133,1.14,1.82,-0.151,2.69,0.342,4.1
AGTCAAACTTCATCTAGGTAACGTAAGATATGCT,-0.0376,-0.223,-0.295,0.127,0.1,-0.0609,0.882,0.333,0.414,0.33,0.952,1.7,1.48,0.721,-0.505,-0.365,0.02,-0.125,0.222,0.212
ATACCAAGGTGATCGTGAGGTCGTTGAAACTAAC,2.15,1.49,0.854,1.6,0.171,2.03,0.268,0.273,-0.226,0.172,0.647,1.34,0.138,0.0797,1.05,3.33,1.61,2.57,0.829,1.7
AGAACGAGCGCAATGAGTTGATAGCACGGGTGGC,-0.384,-0.917,-0.672,-1.03,-0.728,-0.619,0.568,-0.754,-0.641,-0.779,-0.343,-0.563,0.051,-0.552,0.0308,-0.486,-0.247,-0.449,-0.49,-0.312
GGAACGAGGGCACAGTTGATAGCATCTGTCGACG,0.318,0.136,-0.684,-0.053,-0.903,1.95,3.25,3.63,1.56,3.28,3.74,3.92,0.579,-0.629,0.434,0.227,-0.335,0.367,-0.231,2.02
CGTCCATGGTCAAGGTCAGTGAAAGAGACTCGAA,1.92,1.67,0.03,1.6,-0.273,2.38,1.13,1.68,0.0317,0.977,0.484,1.54,-0.688,-0.778,1.17,1.78,0.42,2.23,0.236,3.59
CGAACTAGGTCATTGACAGGACGGTGAATAGTAA,4.57,2.37,0.115,1.47,-0.0948,4.67,7.41,6.31,3.36,5.61,8.29,8.22,1.89,0.528,0.985,1.12,-0.168,1.81,0.0523,3.63
AGAATGAGGTGATACGTAGATCAGGGAAGAAAGT,0.335,-0.0138,-0.435,-0.252,-0.444,1.52,1.16,1.16,0.448,0.958,4.06,2.23,1.58,0.564,0.0718,-0.029,0.133,0.117,-0.0248,0.411
